Data on 21 molecules can be found in PubChem BioAssay AID1851 (National Center for Advancing Translational Sciences (NCATS), 2009).

Where “and” joins values, the source holds several entries; their conditions need not be identical. Equal entries are not always repeated. Out of some 16,000 compounds screened, about 2,600 (16%) were called active. Another 20% or so got no clear call; they are omitted. The call rests on the fitted dose curve; in most records, active means well fitted curve in the direction sought with a large enough effect; inconclusive means small, poorly fitted or top-dose-only effect, or effect the other way; inactive means no such curve, though single readings can be large or run the other way. The list comes from a sample in which actives are over-represented; it also holds similar structures and randomly drawn compounds.
On the % scale 0 is the no-effect control and ±100 the full control effect.

Sequence of Cytochrome P450 2D6 (Homo sapiens) (P10635 whole entry, looked up): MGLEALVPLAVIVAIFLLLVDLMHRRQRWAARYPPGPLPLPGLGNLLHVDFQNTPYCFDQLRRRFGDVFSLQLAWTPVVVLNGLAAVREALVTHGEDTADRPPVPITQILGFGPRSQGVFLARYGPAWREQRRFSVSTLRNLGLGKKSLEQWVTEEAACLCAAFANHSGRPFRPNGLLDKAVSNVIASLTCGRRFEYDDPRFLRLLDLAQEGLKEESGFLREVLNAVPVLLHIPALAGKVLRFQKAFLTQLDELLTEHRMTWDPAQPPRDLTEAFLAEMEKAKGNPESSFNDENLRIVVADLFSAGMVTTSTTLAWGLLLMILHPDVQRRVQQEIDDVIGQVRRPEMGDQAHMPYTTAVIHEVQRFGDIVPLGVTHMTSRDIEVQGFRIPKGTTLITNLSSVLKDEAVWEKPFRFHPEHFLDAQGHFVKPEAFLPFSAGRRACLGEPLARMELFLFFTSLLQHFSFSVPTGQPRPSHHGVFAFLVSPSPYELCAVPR

The test concerns the target Cytochrome P450 2D6 (Homo sapiens) (UniProt P10635). In words: Cytochrome panel assay with activity outcomes. To be noted: recombinant CYP, pro-luciferin dealkylation, luminescence, p450-cyp2d6; series mostly up to 57.1 µM.
For the molecule `O=C(O)CP(=O)(O)c1ccc(Cl)cc1`, the AC50 (usually the concentration giving half of the maximal activity seen) was “inactive”.

In the case of `CCOC(=O)C1Cc2c([nH]c3ccccc23)CN1` (stereo unspecified), the concentration at half-maximal activity (AC50) was 12.6 µM (active).

For `O=C(CNS(=O)(=O)c1ccc(Br)s1)N1CCC2(CC1)OCCO2`, the AC50 result was “inactive”.

Consider `NCC[C@H](O)C(=O)N[C@H]1C[C@@H](N)[C@@H](O[C@H]2O[C@@H](CN)[C@@H](O)[C@@H](O)[C@@H]2N)[C@@H](O[C@H]2O[C@@H](CO)[C@@H](O)[C@@H]2O)[C@@H]1O`, for which the AC50 entry is “inactive”.

Take `CN1[C@@H]2CC[C@H]1CC(O[C@@H](c1ccccc1)c1ccc(Cl)cc1)C2` (stereo partly specified): the AC50 was 1.26 µM (active) and 1.58 µM (active).

With `O=C(O)Cc1ccc([N+](=O)[O-])cc1[N+](=O)[O-]`, the activity, negative = inhibition was 5.45% [at 11.4 µM] (inactive).

With `Nc1nc(N)c(N=Nc2ccc([As](=O)(O)O)cc2)c(=O)[nH]1`, the activity, negative = inhibition is 13.1% [at 11.4 µM] (inactive).

Regarding `O=C(O)C(C(=O)O)P(=S)(S)c1ccccc1` (stereo unspecified), the activity, negative = inhibition is 8.23% [at 11.4 µM] (inactive).

Take `c1ccc(N2CCCC3(CCNCC3)C2)nc1`: the AC50 was 10 µM (active).

Take `COc1cc([C@H]2c3cc4c(cc3[C@@H](O)[C@@H]3COC(=O)[C@H]23)OCO4)cc(OC)c1OC`: the AC50 result was “inactive”.

As for `c1cncc([C@@H]2CCCCN2)c1`, the AC50 entry is “inactive”.

As for `O=C(C[C@H](c1ccccc1)c1c(O)c2ccccc2oc1=O)c1ccccc1`, the activity, negative = inhibition was 12.6% [at 11.4 µM] (inactive).

`C[C@@H]1O[C@@H](O[C@H]2C[C@@H](O)[C@]3(CO)[C@@H]4[C@@H](O)C[C@]5(C)[C@H](C6=CC(=O)OC6)CC[C@@]5(O)[C@H]4CC[C@@]3(O)C2)[C@H](O)[C@H](O)[C@@H]1O`: the AC50 result is “inactive”.

As for `CN1C2CCC1CC(OC(=O)c1ccc(Cl)cc1)C2` (stereo unspecified), the concentration at half-maximal activity (AC50) was 0.224 µM (active).

Consider `NC(=O)c1ccc(C(=O)Nc2ccc([As](=O)(O)O)cc2)cc1`, for which the activity, negative = inhibition was -0.507% [at 11.4 µM] (inactive).

Regarding `CCCc1cc2c(n1Cc1cccc(Cl)c1)C(C)C1CN(C(=O)c3ccccc3)C(C)(C(=O)OC)C21` (stereo unspecified), the AC50 is 12.6 µM (active).

Regarding `COc1ccc2c(c1)C13CCCC[C@@H]1C(C2)N(C)CC3` (stereo partly specified), the AC50 is 3.98 µM (active).

In the case of `N[C@@H](Cn1cc(I)c(=O)[nH]c1=O)C(=O)O`, the AC50 entry was “inactive”.

For the molecule `O=C(CCN1CC2CCC(CC2)C1)c1cccs1`, the AC50 was 2 µM (active).

Consider `O=C(Cn1ncc2ccsc2c1=O)N1CCC2(CC1)OCCO2`, for which the AC50 entry is “inactive”.

Regarding `c1ccc2nc(N3CCNCC3)ccc2c1`, the AC50 result is “inactive”.
